Screening data deposited in PubChem BioAssay by National Center for Advancing Translational Sciences (NCATS).
The list is not random: actives were taken first. Their share in the collection is about 7.3%.
NPC1 prom act: qHTS Assay for NPC1 Promoter Activators | Huh7 NPC1 promoter luciferase reporter, 24 h | Potency, µM (titrated, usually from 9.22 µM), for the others: at the top dose activation, most hits filed as activators | actives 2.4% (n = 320,000); also: % of control where 0% means no effect; nearly all actives have a fitted effect of over 60% in size
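In 1536-well qHTS, Huh7 cells harboring an NPC1 promoter–luciferase construct received compound for 24 h; activation was quantified by luminescence following luciferase reagent addition.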
SMN2 splice up: qHTS Assay for Enhancers of SMN2 Splice Variant Expression | HEK293 SMN2-luciferase splicing reporter, luminescence, 30-36 h | Potency, µM (highest dose often 46.1 µM), for inactives: at the highest dose activity change, positive = activation, actives largely listed as activators | actives 2.8% (n = 210,000); also: % of control where 0% means no effect; nearly all actives have a fitted effect of over 55% in size
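HEK293 cells carry an SMN2 […]–luciferase reporter in which exon 7 inclusion puts luciferase in frame. Cells were plated 10-12 h before compound addition, then incubated 30-36 h at 37C. ONE-Glo luminescence was read; sodium butyrate at 4.5 mM final served as control.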
p53 reactivation: qHTS assay for re-activators of p53 using a Luc reporter | H1299 p53-A138V BP100-luciferase reporter, luminescence, 24 h | Potency, µM (highest dose often 92.2 µM), inactives show top-dose activity change, positive = activation, usual class: activators | actives 0.063% (n = 320,000); also: % of control where 0% means no effect; nearly all actives have a fitted effect of over 45% in size
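p53-null H1299 cells stably carrying temperature-sensitive p53-A138V and a BP100-luciferase reporter were pinned with compounds (4-point, 1:5 series) and held 24 hrs at 37 deg C. Luminescence was read 10 min after detection reagent.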
ELG1 genotox: qHTS screen for small molecules that induce genotoxicity in human embryonic kidney (HEK293T) cells expressing luciferase-tagged ELG1. HEK293T ELG1-luciferase reporter, luminescence, 16 h. Potency, µM (highest dose often 46 µM), inactives show at the highest dose activity change, positive = activation, most hits filed as activators. actives 1.3% (n = 330,000); also: % of control where 0% means no effect; nearly all actives have a fitted effect of over 60% in size
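HEK293T cells expressing luciferase-tagged ELG1 were exposed to compound or DMSO vehicle for 16 hr at 37 °C and 5% CO2. Luciferase activity was then measured with ONE-Glo after 30 min at room temperature.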
FLuc counter: qHTS profiling assay for firefly luciferase inhibitor/activator using purifed enzyme and Km concentrations of substrates (counterscreen for miR-21 project). Potency, µM (doses to about 57.5 µM), without a hit: at the highest dose activity change, negative = inhibition, most hits filed as inhibitors. Luciferin 4-monooxygenase (Photinus pyralis), P08659. purified FLuc, Km substrates, luminescence inhibition. actives 6.9% (n = 360,000);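 also: plate controls were vehicle for no effect and reference inhibitor for full effect; nearly all actives have a fitted effect of over 55% in size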
Target sequence (P08659 whole entry, looked up): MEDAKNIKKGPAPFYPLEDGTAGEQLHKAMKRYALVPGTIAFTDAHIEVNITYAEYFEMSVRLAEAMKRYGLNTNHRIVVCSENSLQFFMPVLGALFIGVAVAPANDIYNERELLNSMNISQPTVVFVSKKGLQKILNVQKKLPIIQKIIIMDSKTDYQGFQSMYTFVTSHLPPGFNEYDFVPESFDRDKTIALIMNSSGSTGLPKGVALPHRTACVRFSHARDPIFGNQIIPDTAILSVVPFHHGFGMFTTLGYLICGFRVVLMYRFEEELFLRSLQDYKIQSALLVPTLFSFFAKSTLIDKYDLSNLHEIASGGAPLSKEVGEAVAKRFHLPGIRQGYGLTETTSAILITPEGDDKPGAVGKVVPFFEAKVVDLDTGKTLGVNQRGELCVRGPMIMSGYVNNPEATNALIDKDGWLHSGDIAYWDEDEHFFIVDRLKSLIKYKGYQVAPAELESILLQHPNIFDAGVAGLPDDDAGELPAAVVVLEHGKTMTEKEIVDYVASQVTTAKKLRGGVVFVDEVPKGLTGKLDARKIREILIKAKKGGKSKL
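Biochemical qHTS of compounds, final roughly 60 µM downward over six points, against 10 nM purified firefly luciferase using Km concentrations of substrates (10 uM D-luciferin, 10 uM ATP) in Tris acetate pH 7.5 buffer; luminescence output.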
Rab9 prom act: qHTS Assay for Rab9 Promoter Activators. Huh7 Rab9 promoter-luciferase reporter, luminescence, 24 h. Potency, µM (series often up to 9.22 µM), for inactives: top-dose activation, negative = inhibition, most hits filed as activators. actives 2.8% (n = 320,000). AID 485297, 2010; also: % of control where 0% means no effect; nearly all actives have a fitted effect of over 60% in size
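Huh7 cells stably carrying Rab9 promoter–luciferase reporter, plated 1500 cells/well, compound added after 2 h and incubated 24 h at 37 °C; luciferase luminescence then read after 10 min with detection reagent.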
The depositor's hits bear a star; ? = inconclusive; . = no result given; [ ] = another dose, or the depositor's remark. Calls follow the shape of the dose curve; as a rule, active = well fitted curve in the direction sought with a large enough effect; inconclusive = small, poorly fitted or top-dose-only effect, or another doubt; inactive = no such curve, though single readings can be large; an effect the other way counts as inactive or inconclusive. Potency is read from the fitted curve at half-maximal effect.

SMILES | NPC1 prom act | SMN2 splice up | p53 reactivation | ELG1 genotox | FLuc counter | Rab9 prom act
COCCNC(=O)/C(C#N)=C/c1ccccc1Br | -6.0% | -5.5% | -1.9% | ? | ? | 0.6%
NC(=O)C1CCN(C(=O)CN2C(=O)c3ccccc3S2(=O)=O)CC1 | 2.2% | -14.1% | 2.6% | 2.9% | 5.3% | -1.9%
CCn1cc(C(=O)O)c(=O)c2cc(F)c(N3CCN(C(=O)Nc4ccccc4)CC3)cc21 | -3.4% | 17.8µM* | -4.3% | -35.8% | -0.3% | 2.1%
O=C(Nc1ccccc1)c1csc(-c2ccccc2)n1 | 12.2% | 2.2% | 28.3% | 8.3% | 21.3µM* | 16.0%
CSC1=NNC(c2ccc(C(C)(C)C)cc2)=NN1 | ? | . | 15.7% | 18.7% | 12µM* | ?
Cc1ccc(C(=O)n2ncn(C)c2=S)cc1 | 0.7% | 16.0% | 0.1% | 0.7% | ? | -0.6%
COC(=O)CN1C(=O)S/C(=C/c2cc(C)n(C)c2C)C1=O | 3.98µM* | 27.1% | 11.0% | ? | 9.53µM* | 3.55µM*
CC(=O)c1ccc(NC(=O)c2c3c(nc4ccccc24)C(=O)N(C2CCCCC2)C3)cc1 | . | . | . | . | -5.5% | .
Cc1ccc(OCC(=O)N2CCCCC2)c(Br)c1 | ? | 20µM* | ? | 14.7% | ? | ?
COc1ccc(/C=N/Nc2nc(-c3ccc(C)cc3)c(NC(C)=O)s2)cc1 | 10.4% | . | 7.0% | 7.1% | 5.36µM* | -2.2%
CC(=O)Oc1ccc2c(c1)O/C(=C\c1ccncc1)C2=O | -2.9% | . | 3.6% | 1.1% | ? | 1.0%
COc1ccc(-c2cc3nccc(-c4cc(Cl)c(C)cc4O)n3n2)cc1 | . | 8.6% | . | . | -4.0% | .
CCOc1ccc(CNC(=O)CCCn2c(=O)c3cccn3c3ccc(F)cc32)cc1 | . | . | . | . | 1.5% | .
Cc1cccc(C)c1NC(=O)/C(C#N)=C/c1cccs1 | -7.6% | -5.6% | -0.5% | 1.6% | 0.3% | 14.8%
FC(F)(F)c1ccc(NC(=S)NC2CCCCC2)cc1 | 8.2% | 15.8µM* | 1.9% | -13.1% | ? | 22.6%
CC(C)CN1CCC(=O)N(CCSc2ccccc2)CC1 | 1.58µM* | . | 10.1% | ? | 23.9µM* | 1.58µM*
Clc1ccc(-c2nc3ccccn3c2CN2CCOCC2)cc1 | 1.5% | 7.2% | -6.3% | 5.5% | -13.0% | -7.1%
O=C(OC(C(=O)NC1CCCC1)c1ccccn1)c1cccs1 (stereo unspecified) | -2.1% | -18.6% | -2.6% | -0.8% | 2.0% | 5.4%
Cc1ccc(NC(=O)c2nnn(CC(=O)Nc3ccc4c(c3)OCO4)c2N)cc1C | -1.5% | . | 24.0% | 1.8% | 5.36µM* | 2.1%
O=C(O)c1cccc(S(=O)(=O)Nc2ccc(OCc3ccccc3)cc2)c1 | 1.4% | . | -2.0% | -3.7% | -8.0% | -2.8%
O=C1CCCc2cc(S(=O)(=O)N3CCCC(C(=O)Nc4ccc(F)c(Cl)c4)C3)ccc2N1 (stereo unspecified) | . | . | . | . | -10.9% | .
Cc1cccc(CCNc2ncnc3onc(-c4ccc(Cl)cc4)c23)c1 | . | 1.7% | . | . | -10.9% | .
CCN(CC)c1ccc(/C=C2\C(=N)N3N=C(CC(=O)N4CCOCC4)SC3=NC2=O)cc1 | 23.6% | . | 0.6% | 9.7% | 26.9µM* | 4.0%
CN(C)C=NC(=O)c1cc(C(=O)c2ccccc2Cl)c[nH]1 | 1.3% | -3.9% | -2.0% | 1.0% | 0.8% | -6.2%
O=C(O)c1ccc(N/N=C/c2cccc3cccnc23)cc1 | 0.316µM* | . | -1.5% | ? | 0.757µM* | 0.282µM*
SMILES | NPC1 prom act | SMN2 splice up | p53 reactivation | ELG1 genotox | FLuc counter | Rab9 prom act
NC(N)=NC[C@@H]1COC2(CCCCC2)O1 | . | 9.8%[20.6 µM] | . | . | . | .
O=C(Nc1ccccc1)c1cc2ccccc2c(=O)s1 | ? | ? | ? | -4.5% | 10.7µM* | 2.82µM*
NS(=O)(=O)c1cccc(NC(=O)CN2CCc3ccccc32)c1 | -2.8% | 5.0% | 20.8% | 0.9% | -12.3% | -2.0%
CC(C)OC(=O)Nc1ccc2c(c1)N(C(=O)N1CCN(C)CC1)c1ccccc1CC2 | ? | . | ? | ? | 6.01µM* | ?
C/C(=N\NS(=O)(=O)c1ccc(C)c([N+](=O)[O-])c1)c1ccc2c(c1)OCO2 | 2.1% | . | 5.3% | 0.0% | 10.7µM* | -10.5%
CC(C)Oc1ccc(C(=O)NNC(=O)c2ccccc2C(=O)O)cc1 | -1.1% | 2.5% | ? | 0.4% | 21.3µM* | 12.2%
COc1ccc2c(c1)C(=O)[C@H](OC(=O)Nc1cc(OC)c(OC)c(OC)c1)[C@@H](c1ccc(OC)c(Br)c1)O2 | . | 0.1% | . | . | . | .
O=C(Nc1nnc(SCc2ccccc2)s1)C1=COCCO1 | 3.55µM* | . | 26.2% | ? | ? | 3.55µM*
CC(=O)Nc1ccc(NS(=O)(=O)c2c(C(=O)N3CCCCCC3)c(C)n(C)c2C)cc1 | . | . | . | . | 1.3% | .
CCCCOc1ccc(C(=O)N2CCCC2)cc1 | 20.7% | 11.2µM* | 15.4% | 18.4µM* | ? | 25.3%
CC(C)=NN/C(N)=N/C(=S)Nc1ccc(C)cc1 | 1.7% | 16.5% | ? | ? | 4.78µM* | 21.8%
CC1=NN(C(N)=S)C(=O)C1N=Nc1c(Br)cc(Br)cc1Br (stereo unspecified) | 14.7% | . | 11.5% | -10.0% | ? | 4.8%
CCc1noc2nc(C)n(CC(=O)O)c(=O)c12 | . | -11.3% | . | . | -1.7% | .
O=C(Nc1cccc(C(=O)O)c1)Nc1cccc2ccccc12 | 2µM* | . | -1.8% | 8.4% | 2.13µM* | 3.55µM*
O=C(OCc1cc(=O)n2nc(-c3cccs3)sc2n1)c1ccccc1Cl | . | . | . | . | -2.5% | .
CCOc1ccc(C(=O)NCCc2csc(-c3ccc(C(F)(F)F)cc3)n2)cc1OCC | . | . | . | . | -0.2% | .
CCOc1ccccc1NC(=O)c1cn(C2CCCC2)c(=O)c2c1c1ccccc1n2C | . | . | . | . | 0.5% | .
Cc1c(NC(=O)c2ccc(Br)o2)cccc1C(=O)O | ? | ? | 10.9% | ? | 21.3µM* | 2.51µM*
CCOc1ccc(NC(=O)Cn2c(C)cc3ccccc3c2=O)cc1 | . | 10.4% | . | . | 5.0% | .
COc1ccccc1/C=C/C(=O)c1ccccc1 | ? | . | 31.6µM* | ? | 1.9µM* | ?
Cc1cc(C(=O)COc2ccccc2C(N)=O)c(C)n1C1CC1 | 32.5% | -8.0% | ? | 5.0% | 15.1µM* | ?
